# Laboratory results as given in PubChem BioAssay (Tox21).
# Records with an inconclusive call do not appear. The source made the active and inactive calls. Calls follow the shape of the dose curve; as a rule, active = well fitted cell-killing curve with a large enough effect in the repeat runs; inconclusive = weak or mixed curves, or effect the other way; inactive = flat fitted curve, though single readings scatter.
# Assay: Human pregnane X receptor (PXR) small molecule agonists, qHTS cell viability counter screen (AID 1346977); also: nearly all actives have a fitted effect of over 50% in size
# Details: PXR-Luc HepG2 viability, CellTiter-Fluor, 24 h; series mostly up to 92.4 µM; activity change, negative = cytotoxicity: at the top concentration
# Summary of the method: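 Cytotoxicity counter screen run in the same wells as the PXR luciferase assay, using PXR-Luc HepG2 cells in charcoal-stripped serum medium. Viability: CellTiter-Fluor fluorescence after 24hr compound treatment.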
# % is scaled to controls: 0 for no effect and ±100 for the full control effect.
row,Compound,"activity change, negative = cytotoxicity"
1,CN1CCN(c2c(F)cc3c(=O)c(C(=O)O)cn4c3c2SCC4)CC1,-0.0096% [at 42.5 µM] (inactive)
2,CC(Oc1c(Cl)cccc1Cl)C1=NCCN1 (stereo not drawn),-12.7% [at 42.5 µM] (inactive)
3,CCN[C@H]1CN(CCCOC)S(=O)(=O)c2sc(S(N)(=O)=O)cc21,0.701% [at 42.5 µM] (inactive)
4,C[C@@H]1CN(c2c(F)c(N)c3c(=O)c(C(=O)O)cn(C4CC4)c3c2F)C[C@H](C)N1,5.72% [at 19 µM] (inactive)
5,CCc1cc(Cl)c(OC)c(C(=O)NC[C@@H]2CCCN2CC)c1O,-12% [at 42.5 µM] (inactive)
6,CCCCNCCCC,13.8% (inactive)
7,NC1=NCC2c3ccccc3Cc3ccccc3N12 (stereo not drawn),0.786% [at 42.5 µM] (inactive)
8,CCCNC(C)C(=O)Nc1c(C)csc1C(=O)OC (stereo not drawn),-1.74% [at 42.5 µM] (inactive)
9,O=C(O)[C@@H](O)[C@H](O)[C@H](O)[C@@H](O)C(=O)O,8.53% [at 42.5 µM] (inactive)
10,CO[C@@]1(NC(=O)CSCC#N)C(=O)N2C(C(=O)O)=C(CSc3nnnn3C)CS[C@@H]21,14.5% [at 42.5 µM] (inactive)
11,CCCCCCCCCCCCCCCCOP(=O)([O-])OCC[N+](C)(C)C,2.49% [at 42.5 µM] (inactive)
12,CN(C)Cc1ccccc1,-1.05% (inactive)
13,NCCC(O)(P(=O)(O)O)P(=O)(O)O,10.6% [at 42.5 µM] (inactive)
14,CCCC(CCC)(C(=O)OCC)C(=O)OCC,7.98% [at 42.5 µM] (inactive)
15,C[C@@H]1CN(c2c(F)c(F)c3c(=O)c(C(=O)O)cn(C4CC4)c3c2F)C[C@H](C)N1,6.01% [at 19 µM] (inactive)
16,C[C@@H](N)C(=O)O,-14.9% [at 42.5 µM] (inactive)
17,O=C1CCCc2ccccc21,0.82% (inactive)
18,CC1(C)O[C@@H]2C[C@H]3[C@@H]4CCC5=CC(=O)CC[C@]5(C)[C@@]4(F)[C@@H](O)C[C@]3(C)[C@]2(C(=O)CCl)O1,13.8% [at 42.5 µM] (inactive)
19,CC(C)C(=O)OC/C=C/c1ccccc1,9.96% (inactive)

row,Compound,"activity change, negative = cytotoxicity"
1,O=C(O[C@@H](C(=O)O)[C@@H](OC(=O)c1ccccc1)C(=O)O)c1ccccc1,6.5% (inactive)
2,CCOC(=O)c1cc(=O)c2c(OCC(COc3cccc4oc(C(=O)OCC)cc(=O)c34)OC(=O)[C@@H](N)CCCCN)cccc2o1,8.92% [at 42.5 µM] (inactive)
3,C=CCCCCCCCCO,1.34% (inactive)
4,CN1C(=O)CC(c2ccccc2)C1=O (stereo not drawn),1.09% [at 42.5 µM] (inactive)
5,CCCc1c2oc(C(=O)O)cc(=O)c2cc2c(=O)cc(C(=O)O)n(CC)c12,2.28% [at 42.5 µM] (inactive)
6,CN1CCN(N)CC1,2.19% [at 42.5 µM] (inactive)
7,CCc1nnc(NS(=O)(=O)c2ccc(N)cc2)s1,17.3% [at 42.5 µM] (inactive)
8,CCCCC(=O)O[C@]1(C(=O)CO)[C@H](C)C[C@H]2[C@@H]3CCC4=CC(=O)C=C[C@]4(C)[C@@]3(F)[C@@H](O)C[C@@]21C,15% [at 42.5 µM] (inactive)
9,CCOc1ccc2nc(N)sc2c1,1.2% (inactive)
10,CCCCCCn1c(=O)c2c(ncn2C)n(C)c1=O,12.8% [at 42.5 µM] (inactive)
11,OCCN(CCO)CCN(CCO)CCO,13% (inactive)
12,Cc1ccc([N+](=O)[O-])cc1Cl,3.88% (inactive)
13,Cc1ccc(C)c(N)c1,5.85% (inactive)
14,CN1[C@@H]2CC[C@H]1CC(OC(=O)c1c[nH]c3ccccc13)C2 (stereo partly drawn),-26.5% [at 42.5 µM] (inactive)
15,NC(=O)Cc1cccc(C(=O)c2ccccc2)c1N,0.418% [at 42.5 µM] (inactive)
16,CCC/C=C/CO,11.3% (inactive)
17,O=C(O)c1cccc(Cl)c1Cl,0.815% (inactive)
18,CCCCc1ccc2nc(NC(=O)OC)[nH]c2c1,-8.24% [at 42.5 µM] (inactive)
19,CCN(CC)CCNC(=O)COc1ccc(Cl)cc1,-6.28% [at 42.5 µM] (inactive)
